The panel holds about 83,000 compounds, 20% with a hit somewhere; the sample as a whole holds those more often.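 Single-dose data. Exposure time 48 hours. Values below 10 considered active.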 Unmarked numbers belong to inactive results. The source made the active and inactive calls.
Tests used:
Assay in all cases: NCI-60 one-dose screen, 48 h (100 = growth as untreated, 0 = no growth, -100 = all killed)
Conditions in all cases: 10 µM unless noted
[1] = system: T-47D breast
[2] = system: BT-549 breast
[3] = system: MDA-MB-435 melanoma
[4] = system: SW-620 colon
[5] = system: MCF7 breast
[6] = system: HCT-116 colon
[7] = system: HCC-2998 colon
[8] = system: KM12 colon

SMILES | growth [1] | growth [2] | growth [3] | growth [4] | growth [5] | growth [6] | growth [7] | growth [8]
O=C(NC1CCC(Br)CC1)C1CCCC(S(=O)(=O)NC2CCCCC2)C1 (stereo not drawn) | -9.71% [25 µM] (active) | 21.6% [25 µM] | 14.4% [25 µM] | 31.2% [25 µM] | 6.38% [25 µM] (active) | 17% [25 µM] | 24.6% [25 µM] | 16.9% [25 µM]
COc1ccc2cc(-c3nc4ccc(C)cn4c3NCc3ccco3)c(=O)[nH]c2c1 | 47.1% | 66.1% | 86.8% | 87.1% | 74.1% | 57.5% | 95.6% | 77.7%
C1CCC(N2CN3c4nonc4N4CN(C5CCCCC5)CN5c6nonc6N(C2)C3C45)CC1 (stereo not drawn) | 95.3% | 99.8% | 100% | 92.8% | 89.1% | 101% | 98.4% | 98.8%
C=CC(=O)Nc1cccc(Oc2nccc(Nc3nnc(-c4ccc(Br)cc4)s3)n2)c1 | 82.1% | 109% | 94.3% | 96% | 70.8% | 98.9% | 114% | 100%
Clc1ccc2nn3c4ccccc4c(OCCN4CCOCC4)nc3c2c1 | 87.7% | 97.8% | 103% | 88.1% | 83.4% | 88.7% | 107% | 100%
COc1ccc(Nc2ncc(I)c(NCCCNC(=O)C3CCC3)n2)cc1 | 43% | -73.8% (active) | 49.4% | 12.9% | 3.83% (active) | -30.3% (active) | 25.4% | 5.46% (active)
Cn1cc(-c2csc(-c3cn(CCCN4CCOCC4)c4ccc(F)cc34)n2)c2cccnc21 | 41.1% | 71.6% | 65.3% | 61% | 34.1% | 72.3% | 65.4% | 34.3%
O=Nc1ccc(NC(=O)Nc2ccc([N+](=O)[O-])cc2)cc1 | 78.9% | 98.3% | 96.5% | 97.4% | 94% | 86.5% | 104% | 90.7%
O=C1C=C(SCCO)C(=O)c2ccccc21 | -1.68% (active) | -26.5% (active) | -88.3% (active) | -52.6% (active) | -55.1% (active) | -48.5% (active) | 78.3% | 83.4%
CC(C)(C)c1ccc(C(=O)N/N=C/c2ccc(O)cc2O)cc1 | 33.1% | 32% | 34.3% | 30% | 8.44% (active) | 23.4% | 19.4% | 12.5%
CCn1cc(Cc2cc(C(=O)Nc3cc4cc(OC)c(OC)cc4c(C)n3)ccc2Cl)cn1 | 19.8% | 17.3% | 2.12% (active) | 38.3% | 18.5% | 10.3% | 65.1% | 37.7%
O=C(Nc1ncc(Cc2ccccc2)s1)c1sc2ccccc2c1Cl | 19.3% | 62.3% | -65.2% (active) | 20.4% | 14.4% | 24.8% | 17.6% | 12.5%
C=C(C)[C@@H]1CC[C@]2(C)[C@H](C=CC3=C4C[C@@](C)(CO)CC[C@]4(C)CC[C@]32C)[C@@]1(C)CCCN | -43.7% (active) | 80% | -96.8% (active) | -80.8% (active) | -78.5% (active) | -86.5% (active) | -92% (active) | -71.7% (active)
O=C1CCCCN1c1ccc(C2=NCCCN2)cc1 | 57.8% | 89.6% | 96.9% | 85.7% | 84.2% | 92.1% | 109% | 90%
CCOC(=O)c1nnn(-c2no[n+]([O-])c2-c2ccc(OC)cc2)c1COc1cccc2cccnc12 | 53.1% | -14.7% (active) | 9.72% (active) | 26% | 15.2% | 9.49% (active) | 55.4% | 19.7%
COc1ccc(N/N=C/c2cn(-c3ccc(C(=O)O)cc3)nc2-c2cc3ccccc3oc2=O)cc1 | 49.6% | 77.8% | 52.4% | 52.9% | 49% | 49.7% | 41.8% | 48.2%

SMILES | growth [1] | growth [2] | growth [3] | growth [4] | growth [5] | growth [6] | growth [7] | growth [8]
CC[C@H](Nc1nc(N)nc(C)c1C#N)c1nc2cccc(CN(C)c3ncc(C(=O)NO)cn3)c2c(=O)n1-c1ccccc1 | -23.1% (active) | 34.6% | -3.69% (active) | 3.51% (active) | 10.8% | -19.7% (active) | -7.29% (active) | 16.4%
CN1c2ccccc2S(=O)(=O)n2c(SCC(=O)Nc3nc4ccc(F)cc4s3)nnc21 | 112% | 122% | 117% | 107% | 88.2% | 110% | 128% | 97.7%
O=S(=O)(Nc1ccc2ccccc2c1)c1ccc(-c2cnc(C3CC3)o2)cc1 | 29.8% | 62.6% | -30.2% (active) | 24.3% | 22.1% | 25.4% | 64.3% | 24.7%
CN(C)C1CN(C(=O)c2cc(-c3ccc4ncnc(N5CCc6cc(F)c(Cl)cc65)c4c3)cnc2N)C1 | 4.73% (active) | -12.8% (active) | 9.39% (active) | 19.1% | 5.85% (active) | 10.6% | 15.3% | 18.2%
Cc1nc(N/N=C/c2cn(-c3ccccc3)nc2-c2cc3ccccc3oc2=O)sc1N=Nc1ccccc1 | 83.2% | 78.3% | 3.67% (active) | 78.8% | 68.3% | 87.4% | 104% | 63.7%
CN(C)c1ccc(C(=S)c2ccc(N(C)C)cc2)cc1 | 74.2% | 83.5% | -13.2% (active) | 43.9% | 46.4% | 57.8% | 70.6% | 47.2%
CCOC(=O)C#Cc1c(C(=O)OCC)nnn1[C@@H]1O[C@H](COC)[C@@H](OC)[C@H]1OC | 15.2% | 98.7% | 98.7% | -38.7% (active) | 8.52% (active) | 84% | 128% | 105%
COc1ccc(C(=O)Nc2ncc(Cc3ccc(Cl)cc3)s2)cc1 | 25.9% | 17.8% | 2.35% (active) | 25.7% | 8.72% (active) | 3.61% (active) | 6.76% (active) | 5.8% (active)
O=C1/C(=C/c2ccccn2)SC(=S)N1N1CCOCC1 | 99.4% | 99.9% | 103% | 97.6% | 87.4% | 104% | 97.7% | 103%
CNC(=O)c1cc(Oc2ccc3c(c2)sc2nc(-c4ccc(NC(=O)[C@@H](NC(=O)OC)C(C)C)cc4)cn23)ccn1 | 8.68% (active) | 14.2% | 38.5% | 84.3% | 51.6% | 55% | 93.4% | 32.8%
O=c1oc2ccccc2cc1-c1nn(-c2ccccc2)cc1-c1nn[nH]n1 | 100% | 103% | 99.5% | 102% | 94.8% | 96.5% | 110% | 106%
CN1C(=O)/C(=C/c2ccc(C(=O)Nc3ncc(Cc4cc(Cl)ccc4Cl)s3)cc2)SC1=S | 59.8% | 85.2% | 5.7% (active) | 62.8% | 67.4% | 60.9% | 83.1% | 49.8%
COc1ccc(C2CC(n3ccnc3)c3cc(OC)c(OC)c(OC)c32)cc1O (stereo not drawn) | 94.3% | 90.4% | 5% (active) | 62.5% | 44.8% | 81.1% | 99.2% | 50.6%
Cc1cc(C)c2c(c1)N(C)c1ncnc(-n3c(C)nc4cc(C)ccc43)c1CC2C (stereo not drawn) | 48.9% | 59.2% | 2.51% (active) | 19.6% | 18.7% | 17.4% | 76.1% | 38.7%
CC(C)(C)c1ccc(S(=O)(=O)Oc2ccc(-c3sc4cc(OS(=O)(=O)c5ccc(C(C)(C)C)cc5)ccc4c3C(=O)c3ccc(OCCN4CCCCC4)cc3)cc2)cc1 | 79.1% | 97.7% | 100% | 101% | 96.8% | 91.6% | 98.1% | 95.5%

Reference: PubChem BioAssay (NCI)
